This passage reports potency estimated from few doses results from publication PMC11062922 (Nature Chemical Biology, 2023).

Like-named read-outs stand apart in the source and are kept apart here.

Assay [1] has as its system PRKCI. Also on record: species or system human, MV4-11 + K-562 + COLO205 + SK-N-BE2 + OVCAR-8. The following applies: read-out: apparent Kd; compound concentrations:100 nM and 1000 nM (sheet 'Samples'); n = 1.
For assay [2], the system named is PI4KA. Also on record: species or system human, MV4-11 + K-562 + COLO205 + SK-N-BE2 + OVCAR-8. Particulars: read-out: apparent Kd; compound concentrations: 100 nM and 1000 nM (sheet 'Samples'), CATDS: 0.112986099678868; n = 1.
Assay [3] has as its system STK26. Also on record: species or system human, MV4-11 + K-562 + COLO205 + SK-N-BE2 + OVCAR-8. The following applies: read-out: apparent Kd; compound concentrations: 100 nM and 1000 nM (sheet 'Samples'), CATDS: 0.52714165558765103; n = 1.
The test system of assay [4] is PIM2. Also on record: species or system human, MV4-11 + K-562 + COLO205 + SK-N-BE2 + OVCAR-8. The following applies: read-out: apparent Kd; compound concentrations: 100 nM and 1000 nM (sheet 'Samples'), CATDS: 1; n = 1.
Assay [5] deals with PIM3. Also on record: species or system human, MV4-11 + K-562 + COLO205 + SK-N-BE2 + OVCAR-8. The following applies: read-out: apparent Kd; compound concentrations: 100 nM and 1000 nM (sheet 'Samples'), CATDS: 0.55054057410094004; n = 1.
Assay [6] deals with SMC4. Also on record: species or system human, MV4-11 + K-562 + COLO205 + SK-N-BE2 + OVCAR-8. The following applies: read-out: apparent Kd; compound concentrations: 100 nM and 1000 nM (sheet 'Samples'), CATDS: 0.57123951593094102; n = 1.
The subject of assay [7] is PRKCQ. Also on record: species or system human, MV4-11 + K-562 + COLO205 + SK-N-BE2 + OVCAR-8. The following applies: read-out: apparent Kd; compound concentrations: 100 nM and 1000 nM (sheet 'Samples'), CATDS: 1; n = 1.
Assay [8] relates to PRKG1. Also on record: species or system human, MV4-11 + K-562 + COLO205 + SK-N-BE2 + OVCAR-8. Particulars: read-out: apparent Kd; compound concentrations:100 nM and 1000 nM (sheet 'Samples'); n = 1.
Assay [9] concerns RET. Also on record: species or system human, MV4-11 + K-562 + COLO205 + SK-N-BE2 + OVCAR-8. Particulars: read-out: apparent Kd; compound concentrations:100 nM and 1000 nM (sheet 'Samples'); n = 1.
The test system of assay [10] is PRKAG1. Also on record: species or system human, MV4-11 + K-562 + COLO205 + SK-N-BE2 + OVCAR-8. Particulars: read-out: apparent Kd; compound concentrations:100 nM and 1000 nM (sheet 'Samples'); n = 1.
Assay [11] deals with PRKAG2. Also on record: species or system human, MV4-11 + K-562 + COLO205 + SK-N-BE2 + OVCAR-8. Particulars: read-out: apparent Kd; compound concentrations:100 nM and 1000 nM (sheet 'Samples'); n = 1.
In assay [12] the test system is ACOX1. Particulars: read-out: apparent Kd, n = 1.
In assay [13] the test system is AKT3. Particulars: read-out: apparent Kd, n = 1.
Assay [14] relates to BTK. Particulars: read-out: apparent Kd, n = 1.
For assay [15], the system named is CDC42. Particulars: read-out: apparent Kd, n = 1.
Assay [16] concerns CDK7. The following applies: read-out: apparent Kd, n = 1.
Assay [17] has as its system PIK3CD. The following applies: read-out: apparent Kd, n = 1.
Assay [18] has as its system STK16. The following applies: read-out: apparent Kd, n = 1.
The test system of assay [19] is TTN. Particulars: read-out: apparent Kd, n = 1.
In assay [20] the test system is RIOK2. Also on record: species or system human, MV4-11 + K-562 + COLO205 + SK-N-BE2 + OVCAR-8. Particulars: read-out: apparent Kd, compound concentrations: 100 nM and 1000 nM (sheet 'Samples'), n = 1.
The mark [21] stands for this setting: compound concentrations:100 nM and 1000 nM (sheet 'Lestaurtinib' of Supplementary Table 1),run:Lestaurtinib_02339_R2,Plate:MR001.
[22] abbreviates: compound concentrations:100 nM and 1000 nM (sheet 'Lestaurtinib' of Supplementary Table 1),run:Lestaurtinib_02422_R1,Plate:MR006.
Where [23] appears, read: compound concentrations:100 nM and 1000 nM (sheet 'Lestaurtinib' of Supplementary Table 1),run:Lestaurtinib_02487_R1,Plate:MR012.

As for `CCn1c(-c2nonc2N)nc2ccccc21` [SB-693162], in assay [1], the potency estimated from few doses is 2410 nM.
For the compound `CN(C)S(=O)(=O)c1cc(-c2ccc3nccc(-c4cccc(S(N)(=O)=O)c4)c3c2)cnc1N` [GSK1669921A], in [2], the potency estimated from few doses is 1300 nM.
For the compound `Cn1ccc(-c2cccc(Nc3ccnc4cc(-c5nccs5)ccc34)c2)n1` [GW525701_KCGS], the potency estimated from few doses in assay [3] is 1370 nM.
Consider `COc1cc(Nc2nccc(N3CCC(NC(=O)Nc4cc(C)ccc4C)C3)n2)cc(OC)c1OC` (centres unmarked) [GSK1379762_KCGS], for which, in [4], the potency estimated from few doses is 1940 nM.
For `Cc1cc(-c2ccc3c(c2)CC[C@@H](N[C@@H](C)c2ccccc2)C3)cnc1N.Cc1cc(-c2ccc3c(c2)CC[C@@H](N[C@@H](C)c2ccccc2)C3)cnc1N.Cl.Cl` [GW412617A], the potency estimated from few doses in [5] is 1020 nM.
Turning to `CCCNC(=O)Nc1ccc(N(C)c2ccnc(NC3CC3)n2)cc1` [GW818933X], in assay [6], the potency estimated from few doses was 1120 nM.
Consider `CO/N=C(\c1ccccc1)c1cnn(-c2ccccc2)c1N` [RO1163374-000], for which, in assay [7], the potency estimated from few doses was 2210 nM.
As to `CCn1c(-c2nonc2N)nc2cnc(Oc3cccc(NC(=O)c4ccc(N(C)C)cc4)c3)cc21` [GSK248233A], the potency estimated from few doses in [8] was 227 nM.
Take `Cl.O=C(Nc1ccc(Oc2ccc3[nH]c(NC(=O)c4ccccc4)nc3c2)cc1)Nc1cc(C(F)(F)F)ccc1F` [GW709042A]: in assay [9], the potency estimated from few doses is 1420 nM.
For the compound `COc1ccccc1-c1ccc2c(NC(=O)C3CC3)n[nH]c2n1` [SB-711239], the potency estimated from few doses in [10] is 1190 nM; in assay [11] it was 1270 nM.
As for Lestaurtinib, the potency estimated from few doses in assay [12] (compound concentrations:100 nM and 1000 nM (sheet 'Lestaurtinib' of Supplementary Table 1),run:Lestaurtinib_02364_R2,Plate:MR002) was 1360 nM; in [12] (compound concentrations:100 nM and 1000 nM (sheet 'Lestaurtinib' of Supplementary Table 1),run:Lestaurtinib_02624_R1,Plate:MR020) it was 1670 nM; in [13] (setting [21]), 1910 nM; in assay [13] (compound concentrations:100 nM and 1000 nM (sheet 'Lestaurtinib' of Supplementary Table 1),run:Lestaurtinib_03172_R3,Plate:MR031), 1540 nM; in assay [14] (setting [22]), 760 nM; in assay [14] (setting [23]) it was 385 nM. The potency estimated from few doses is 1440 nM in [15] (compound concentrations:100 nM and 1000 nM (sheet 'Lestaurtinib' of Supplementary Table 1),run:Lestaurtinib_02437_R1,Plate:MR007); 1440 nM in assay [15] (compound concentrations:100 nM and 1000 nM (sheet 'Lestaurtinib' of Supplementary Table 1),run:Lestaurtinib_02765_R3,Plate:MR026); 132 nM in [16] (setting [23]); 1590 nM in [16] (compound concentrations:100 nM and 1000 nM (sheet 'Lestaurtinib' of Supplementary Table 1),run:Lestaurtinib_02496_R2,Plate:MR013); 190 nM in [17] (setting [21]); 12.4 nM in assay [17] (compound concentrations:100 nM and 1000 nM (sheet 'Lestaurtinib' of Supplementary Table 1),run:Lestaurtinib_02577_R3,Plate:MR016). Also, the potency estimated from few doses was 1430 nM in assay [18] (setting [22]); 1340 nM in assay [18] (compound concentrations:100 nM and 1000 nM (sheet 'Lestaurtinib' of Supplementary Table 1),run:Lestaurtinib_03260_R1,Plate:MR033); 1910 nM in [19] (compound concentrations:100 nM and 1000 nM (sheet 'Lestaurtinib' of Supplementary Table 1),run:Lestaurtinib_02364_R1,Plate:MR002); 737 nM in assay [19] (compound concentrations:100 nM and 1000 nM (sheet 'Lestaurtinib' of Supplementary Table 1),run:Lestaurtinib_02606_R2,Plate:MR019).
For the compound `Cl.c1ccc(Oc2ccc(Nc3ncc(-c4ccccc4)o3)cc2)cc1` [GW641155A], the potency estimated from few doses in assay [20] (CATDS: 1) is 2140 nM.
Turning to `COc1ccc2ncn(-c3cc(O[C@H](C)c4ccccc4C(F)(F)F)c(C(N)=O)s3)c2c1` [GSK317315A], the potency estimated from few doses in assay [20] (CATDS: 0.34769297632871299) is 1940 nM.
